An excerpt weighted towards active compounds, which were near 5.4% of everything screened.
Calb FLC – C. albicans growth modulation with fluconazole; C. albicans CaCi-2 (fluconazole-resistant clinical isolate) + fluconazole, Alamar Blue growth, 48 h; growth inhibition, % (concentration not given with the values); hit rate 0.57% among 300,000; AID 1979;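 active = growth inhibition above about 58% in most replicates, limit read from the data, passing the limit was not always enough; inconclusive = exactly half the replicates above a set limit; inactive = most replicates below a set limit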;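 also: all wells also contain fluconazole at 8 µg/ml as a sub-toxic cotreatment; 0% = median of DMSO wells and 100% = median of geldanamycin control wells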
SKKanGAS inh – blocks kanamycin growth of S. pyogenes SKKanGAS strain; hit rate 1.3% among 300,000; BacTiter-Glo, 6 h; AID 1662; inhibition, % at 7.5 µM;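 active = mean replicate score, as percent of positive control median, at least 50; inconclusive = mean below 50 but one replicate at or above 50; inactive = mean and every replicate below 50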;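 also: strain carries kanamycin resistance gene driven by streptokinase promoter and grows in 40 µg/ml kanamycin; loss of luminescence reflects streptokinase promoter inhibition or plain growth inhibition; 0% = median of DMSO wells and 100% = positive control at its reference dose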
CSC inhib – blocks cancer stem cells; hit rate 1.1% among 300,000; inhibition, % at 7.5 µM; AID 2717; cancer stem cell-like cells viability, luminescence; in the data active = inhibition above about 75%; inconclusive = no clear call, values can overlap the other calls; tested in HMLE shEcad cells
MPTP inh – inhibitors of mitochondrial permeability transition pore | isolated mouse mitochondria, Ca2+ swelling absorbance, 30 min | inhibition, % at 10 µM | hit rate 1.4% among 360,000;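 active = inhibition of 50% or more, scaled per plate between neutral and stimulator controls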;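 also: 0% = DMSO wells given calcium and 100% = 1 mM EGTA wells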
Beta cell apopt – blocks beta cell apoptosis; INS-1E cytokine-induced death, ATP luminescence, 48 h; percent of positive-control rescue, neutral wells zero; protection from apoptosis, % (test concentration not listed); hit rate 0.8% among 300,000; AID 435005;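 active = Every replicate reaches about 75%, or at least half do and their mean reaches it too, limit read from the data; inconclusive = At least half of replicates reach the limit but their mean does not; inactive = Under half of replicates reach the limit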;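 also: 0% = cytokine-treated negative control wells and 100% = positive control rescue; higher means more ATP so stronger rescue from cytokine killing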
Mdm2-MdmX inh – inhibitors of human Mdm2/MdmX interaction; SaOS-2 split-luciferase Mdm2/MdmX complementation, luminescence; hit rate 3% among 330,000; inhibition, % at 8 µM; O15151+Q00987;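 active = inhibition of at least 50% at 8 µM in the primary screen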
Target sequence (O15151 whole entry, looked up): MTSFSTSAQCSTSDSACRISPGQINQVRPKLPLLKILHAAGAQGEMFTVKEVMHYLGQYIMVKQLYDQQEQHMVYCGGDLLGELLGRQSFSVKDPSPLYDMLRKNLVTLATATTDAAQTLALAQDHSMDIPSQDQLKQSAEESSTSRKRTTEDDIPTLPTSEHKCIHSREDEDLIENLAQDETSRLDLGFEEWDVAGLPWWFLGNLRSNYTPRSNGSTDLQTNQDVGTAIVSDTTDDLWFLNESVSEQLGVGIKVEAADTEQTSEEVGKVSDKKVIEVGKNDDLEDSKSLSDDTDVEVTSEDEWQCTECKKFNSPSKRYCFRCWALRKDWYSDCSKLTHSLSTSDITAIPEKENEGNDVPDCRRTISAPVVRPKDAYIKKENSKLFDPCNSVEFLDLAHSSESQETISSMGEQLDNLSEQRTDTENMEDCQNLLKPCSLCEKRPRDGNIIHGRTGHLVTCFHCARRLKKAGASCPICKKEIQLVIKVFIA
Target sequence (Q00987 whole entry, looked up): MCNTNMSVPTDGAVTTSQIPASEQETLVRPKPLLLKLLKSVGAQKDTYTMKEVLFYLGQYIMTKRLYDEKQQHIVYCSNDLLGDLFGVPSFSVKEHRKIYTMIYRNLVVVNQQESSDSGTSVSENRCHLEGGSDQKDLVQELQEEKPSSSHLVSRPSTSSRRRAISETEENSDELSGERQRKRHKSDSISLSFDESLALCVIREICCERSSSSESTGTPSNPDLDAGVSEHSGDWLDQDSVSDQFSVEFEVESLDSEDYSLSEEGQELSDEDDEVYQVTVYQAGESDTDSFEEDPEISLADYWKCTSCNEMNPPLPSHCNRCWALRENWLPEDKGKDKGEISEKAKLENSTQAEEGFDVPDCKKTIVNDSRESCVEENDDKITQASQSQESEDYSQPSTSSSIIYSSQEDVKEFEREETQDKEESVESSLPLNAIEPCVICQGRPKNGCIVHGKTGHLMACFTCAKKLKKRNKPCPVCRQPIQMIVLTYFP
Mdm2-MdmX conf – human Mdm2/MdmX binding inhibition, confirmed; shares compounds with Mdm2-MdmX inh; hit rate 55% among 10,000; luminescent assay; AID 489028; inhibition, % at 8 µM; in the data active = inhibition above about 40%
FLuc counter – inhibits full-length luciferase, flagging false Mdm2/MdmX hits | shares compounds with Mdm2-MdmX inh | inhibition, % at 8 µM | SaOS-2 full-length luciferase counterscreen, luminescence | hit rate 77% among 6,200;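 active = mean inhibition at 8 µM reaching about 37%, which flags the compound as non-specific, limit read from the data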;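 also: p53-null SaOS-2 cells with luciferase driven by a doxycycline-inducible promoter; compound on cells about two nights before reading with doxycycline added after day one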
* = called active by the depositor; ? = inconclusive; nt = no result given.

SMILES | Calb FLC | SKKanGAS inh | CSC inhib | MPTP inh | Beta cell apopt | Mdm2-MdmX inh | Mdm2-MdmX conf | FLuc counter
Cc1ccccc1Cn1c(O)c(N=NC(=S)Nc2ccccc2F)c2ccccc21 | -12.0 | ? | 2.0 | 1.7 | 37.2 | 40.3 | nt | nt
O=C(NCCc1ccc(Cl)cc1)c1ccc(OCC2CCCO2)cc1 (stereo unspecified) | -5.8 | 3.4 | -4.4 | -1.9 | 0.0 | -0.7 | nt | nt
Cc1csc(CNc2ncnc3ccc(-c4ccoc4)cc23)c1 | nt | nt | -4.5 | 1.5 | -12.0 | 76.1* | 73.8* | 53.7*
O=C(/C=C/c1ccccc1)c1ccc(NC2=NCCCS2)cc1 | nt | nt | 66.1 | 4.1 | 1.2 | nt | nt | nt
O=C1C(NS(=O)(=O)c2cccs2)=C(N2CCOCC2)C(=O)c2ccccc21 | 5.2 | 2.6 | 5.2 | 4.2 | 9.8 | -13.2 | nt | nt
O=C1c2ccccc2-c2onc3ccc(Oc4ccccc4)c1c23 | -7.8 | 16.7 | nt | 1.8 | nt | 96.3* | 63.3* | 50.5*
COc1ccc(S(=O)(=O)N2CCCOC2CNC(=O)C(=O)NCCc2ccco2)cc1C (stereo unspecified) | 1.1 | 10.3 | 17.5 | -1.2 | -0.2 | 53.1* | 60.5* | 60.9*
Cc1ccc(S(=O)(=O)c2nc(S(=O)(=O)c3ccccc3)sc2N2CCN(CCO)CC2)cc1 | 1.8 | -4.7 | nt | -1.7 | nt | 52.7* | 10.9 | nt
COC(=O)Nc1nc(-c2ccccc2)c(C(=O)c2ccccc2)s1 | -1.1 | 13.2 | -21.6 | -0.5 | 24.6 | 61.3* | 54.1* | 95.2*
NC(=S)N1OC[C@@H]2COc3ccc4ccccc4c3[C@@H]21 | -7.8 | 6.5 | 20.8 | -0.1 | -5.6 | 69.5* | 52.9* | 46.3*
COc1ccc(CNC(=O)c2c(C)oc3c2C(=O)c2ccccc2C3=O)cc1 | -14.7 | 86.8* | 99.5* | 1.9 | 109.3* | 81.1* | 84.0* | 54.4*
O=C(NC(c1ccccc1)C(Cl)Cl)c1ccccc1 (stereo unspecified) | 9.2 | -1.6 | nt | 2.9 | -5.3 | -4.8 | nt | nt
CCOC(=O)C1CCCN(c2ccc(NC(=O)c3snc4c(=O)[nH]c(C)nc34)cc2)C1 (stereo unspecified) | -3.3 | 21.2 | -7.8 | 3.4 | 23.2 | 69.9* | 40.7* | 87.6*
C[n+]1cnn2c1SCC1(COC1)C2 | 7.3 | -1.6 | -10.4 | 0.5 | -1.7 | 13.4 | nt | nt
O=C(Cn1nc(-c2ccccc2)ccc1=O)NCC1CCCO1 (stereo unspecified) | -20.0 | -14.3 | 6.9 | -0.1 | -4.1 | -7.3 | nt | nt
Cc1[nH]c2ccccc2c1/C=C/c1nc2ccccc2c(=O)n1-c1ccc([N+](=O)[O-])cc1 | 21.0 | -2.5 | 9.3 | 3.0 | 6.8 | 64.3* | -16.2 | nt
Cc1cccc(NC(=O)Cn2cnc3c(oc4ccccc43)c2=O)c1C | -6.6 | 0.1 | -7.5 | 1.9 | -3.5 | 64.0* | 0.4 | nt
CCCCCCSc1ccc([C@@H]2[C@H]3C(=O)N(C)C(=O)[C@H]3[C@]3(C(=O)OC)CCCCN23)cc1 | -16.5 | 20.7 | 29.7 | 0.9 | 8.0 | -8.4 | nt | nt
COc1ccc(/C=C2/SC(=O)N(CCC(=O)Nc3ccc(C)cc3)C2=O)cc1OC | -3.4 | 0.6 | 31.3 | nt | 37.2 | 30.2 | nt | nt
COc1ccc(C(=O)c2cn(-c3cccc(Br)c3)nc2C(C)=O)cc1 | -20.1 | -2.8 | -30.6 | 4.6 | 4.7 | 22.0 | nt | nt
CCOC(=O)N1CCN(S(=O)(=O)c2ccc(C(=O)NNc3nc4cc(C)cc(C)c4s3)cc2)CC1 | -0.7 | 23.2 | 102.9* | 5.1 | 83.6* | 78.9* | 46.4* | 46.6*
O=C(CCl)Nc1cccc(S(=O)(=O)NC2=NCCCCC2)c1 | nt | nt | 60.8 | -0.4 | -17.9 | 62.3* | 69.5* | 35.8
COc1ccc(-n2nc3c(N4CCC(C(=O)NCCc5ccco5)CC4)nnc(C)c3c2C)cc1 | -4.6 | 6.5 | -19.2 | -2.2 | 1.8 | 45.5 | nt | nt
Cc1ccc(C(=O)CN2/C(=C(\O)c3ccccc3)C(=O)c3ccccc3S2(=O)=O)c(C)c1 | 16.3 | 27.4 | 17.0 | -3.8 | 3.7 | 6.9 | nt | nt
O=C1C=C(c2ccc3ccccc3c2)C[C@@H](c2ccc(F)cc2)C1 | nt | nt | 30.0 | 1.1 | 2.7 | 52.0* | -6.2 | nt
Cc1cc(C(=O)NC(=S)Nc2cccc(NC(=O)C(C)C)c2)ccc1[N+](=O)[O-] | -10.9 | 1.4 | 1.6 | 14.6 | 3.3 | 7.6 | nt | nt
Cc1cc(C)nc(SCC(=O)Nc2ncc(Cc3ccc(Cl)c(Cl)c3)s2)n1 | 0.2 | -5.7 | 10.6 | -0.3 | 23.1 | 51.9* | 13.2 | nt

From PubChem
